# About 410 targets per protein were measured; listed, in parts, are those with the strongest signals and a random draw of the rest.
# B1: FedF (Escherichia coli), Q47212 (protein)
# chain: MRLKYILIIPLLLISLSVFASTLQVDKSVSYDWINSSASSAQVTGTLLGTGKTNTTQMPALYTWQHQIYNVNFIPSSSGTLTCQAGTILVWKNGRETQYALECRVSIHHSSGSINESQWGQQSQVGFGTACGNKKCRFTGFEISLRIPPNAQTYPLSSGDLKGSFSLTNKEVNWSASIYVPAIAKSYRLDTSITLPDTVNLKQNQATPVYYTFSAPSVSNTITGIPNQNDMPSSNVKLTIGPIQSKTTALYVQPDATGSWYDLSKSITMTVVKSSMLNFKGINAKPGNVTLSVPIVFEIQ
# What was measured:
# Test in all cases: glycan array binding signal (z-score within array); higher = stronger binding
# Details in all cases: glycan notation: IUPAC condensed, linker removed
# [1] = molecular target: Fuc(a1-2)Gal(b1-4)GlcNAc(b1-3)Gal(b1-4)GlcNAc
# Summary of the method: (§1)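 Arrays were curated from the Consortium for Functional Glycomics database, 3228 in total, and kept only where the protein sequence was available. Binding is expressed as a within-array Z-score. This score was averaged across arrays of the same protein sequence at different concentrations or buffers and across linkers, and negative values can be read as non-binding.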
# [2] = molecular target: Fuc(a1-2)Gal(b1-4)[Fuc(a1-3)]GlcNAc(b1-3)Gal(b1-4)[Fuc(a1-3)]GlcNAc
# Summary of the method: as §1
# [3] = molecular target: Fuc(a1-2)[Gal(a1-3)]Gal(b1-4)[Fuc(a1-3)]GlcNAc
# Summary of the method: as §1
# [4] = molecular target: Fuc(a1-3)[Gal(b1-4)]GlcNAc(b1-2)Man(a1-3)[Fuc(a1-3)[Gal(b1-4)]GlcNAc(b1-2)Man(a1-6)]Man(b1-4)GlcNAc(b1-4)[Fuc(a1-6)]GlcNAc
# Summary of the method: as §1
# [5] = molecular target: Gal(a1-3)Gal(b1-4)[Fuc(a1-3)]GlcNAc(b1-2)Man(a1-3)[Gal(a1-3)Gal(b1-4)[Fuc(a1-3)]GlcNAc(b1-2)Man(a1-6)]Man(b1-4)GlcNAc(b1-4)GlcNAc
# Summary of the method: as §1
# Gal(a1-3)GalNAc = molecular target: Gal(a1-3)GalNAc
# Summary of the method: as §1
# Gal(a1-6)Glc = molecular target: Gal(a1-6)Glc
# Summary of the method: as §1
# Gal(b1-3)Gal(b1-4)GlcNAc = molecular target: Gal(b1-3)Gal(b1-4)GlcNAc
# Summary of the method: as §1
# Gal(b1-3)GalNAc = molecular target: Gal(b1-3)GalNAc
# Summary of the method: as §1
# [6] = molecular target: Gal(b1-3)GalNAc(a1-3)[Fuc(a1-2)]Gal(b1-4)GlcNAc
# Summary of the method: as §1
# [7] = molecular target: Gal(b1-3)GlcNAc(b1-2)Man(a1-3)[Gal(b1-3)GlcNAc(b1-2)Man(a1-6)]Man(b1-4)GlcNAc(b1-4)[Fuc(a1-6)]GlcNAc
# Summary of the method: as §1
# [8] = molecular target: Gal(b1-3)[Fuc(a1-4)]GlcNAc(b1-3)Gal(b1-4)[Fuc(a1-3)]GlcNAc
# Summary of the method: as §1
# [9] = molecular target: Gal(b1-4)GlcNAc(b1-2)Man(a1-6)Man(b1-4)GlcNAc(b1-4)GlcNAc
# Summary of the method: as §1
# Gal3S(b1-4)Glc6S = molecular target: Gal3S(b1-4)Glc6S
# Summary of the method: as §1
# Gal3S(b1-4)GlcNAc6S = molecular target: Gal3S(b1-4)GlcNAc6S
# Summary of the method: as §1
# Gal3S6S(b1-4)GlcNAc6S = molecular target: Gal3S6S(b1-4)GlcNAc6S
# Summary of the method: as §1
# Gal6S(b1-4)GlcNAc = molecular target: Gal6S(b1-4)GlcNAc
# Summary of the method: as §1
# [10] = molecular target: GlcNAc(a1-4)Gal(b1-4)GlcNAc(b1-3)Gal(b1-4)GlcNAc
# Summary of the method: as §1
# [11] = molecular target: GlcNAc(b1-2)Man(a1-3)[GlcNAc(b1-2)Man(a1-6)]Man(b1-4)GlcNAc(b1-4)[Fuc(a1-6)]GlcNAc
# Summary of the method: as §1
# [12] = molecular target: GlcNAc(b1-3)[GlcNAc(b1-6)]GalNAc
# Summary of the method: as §1
# [13] = molecular target: GlcNAc(b1-4)GlcNAc(b1-4)GlcNAc(b1-4)GlcNAc(b1-4)GlcNAc
# Summary of the method: as §1
# GlcNAc3Prop(b1-4)GlcNAc = molecular target: GlcNAc3Prop(b1-4)GlcNAc
# Summary of the method: as §1
# [14] = molecular target: Man(a1-2)Man(a1-3)[Man(a1-2)Man(a1-6)]Man
# Summary of the method: as §1
# Man(a1-6)Man = molecular target: Man(a1-6)Man
# Summary of the method: as §1
# [15] = molecular target: Neu5Ac(a2-3)Gal(b1-4)GlcNAc(b1-3)Gal(b1-4)[Fuc(a1-3)]GlcNAc
# Summary of the method: as §1
# [16] = molecular target: Neu5Gc(a2-3)Gal(b1-4)GlcNAc
# Summary of the method: as §1
binder,measurement,setting,value
B1,glycan array binding signal (z-score),[1],-0.446
same,glycan array binding signal (z-score),[2],-0.053
same,glycan array binding signal (z-score),[3],0.755
same,glycan array binding signal (z-score),[4],-0.17
same,glycan array binding signal (z-score),[5],-0.084
same,glycan array binding signal (z-score),Gal(a1-3)GalNAc,-0.219
same,glycan array binding signal (z-score),Gal(a1-6)Glc,0.241
same,glycan array binding signal (z-score),Gal(b1-3)Gal(b1-4)GlcNAc,-0.144
same,glycan array binding signal (z-score),Gal(b1-3)GalNAc,-0.092
same,glycan array binding signal (z-score),[6],-0.088
same,glycan array binding signal (z-score),[7],0.741
same,glycan array binding signal (z-score),[8],-0.274
same,glycan array binding signal (z-score),[9],0.184
same,glycan array binding signal (z-score),Gal3S(b1-4)Glc6S,1.04
same,glycan array binding signal (z-score),Gal3S(b1-4)GlcNAc6S,0.729
same,glycan array binding signal (z-score),Gal3S6S(b1-4)GlcNAc6S,1.97
same,glycan array binding signal (z-score),Gal6S(b1-4)GlcNAc,0.402
same,glycan array binding signal (z-score),[10],0.918
same,glycan array binding signal (z-score),[11],1.99
same,glycan array binding signal (z-score),[12],-0.248
same,glycan array binding signal (z-score),[13],-0.269
same,glycan array binding signal (z-score),GlcNAc3Prop(b1-4)GlcNAc,13.7
same,glycan array binding signal (z-score),[14],0.257
same,glycan array binding signal (z-score),Man(a1-6)Man,-0.145
same,glycan array binding signal (z-score),[15],-0.292
same,glycan array binding signal (z-score),[16],-0.223

# Source: the supplement of paper PMC8728848
